Shiga toxin inh: inhibitors of Shiga toxin in Vero cells. inhibition, % at 38.7 µM. Vero cells, Shiga toxin protein synthesis inhibition reporter. 9.2% of 290,000 active. AID 2315; in the data active = inhibition mostly above about 28%, no sharp cut-off; inactive = mostly below about 43%; note: 0% is about no effect
Sm TGR inh: blocks Schistosoma mansoni thioredoxin glutathione reductase; 3% of 360,000 active; Potency, µM (titrated, usually from 114 µM), for the others: at the highest dose activity change, negative = inhibition, most hits filed as inhibitors; Q962Y6; purified TGR, DTNB reduction, TNB absorbance 405 nm; note: potency is the fitted concentration of half-maximal effect; % is set by controls: 0 for no effect and ±100 for the full control effect; nearly all actives have a fitted effect of over 60% in size
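TGR 20 nM + NADPH 100 uM (dispensed conc.), cpd preinc 15 min RT; start with NADPH (500 uM addition) then DTNB (15 mM addition). Kinetic TNB absorbance, 405 nm filter. Four-parameter Hill fit across titration.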
Cycloheximide cs: counter-screen for Shiga toxin inhibitors: cycloheximide protein synthesis inhibition | cell reporter, cycloheximide protein synthesis inhibition counterscreen | max response, % | 12% of 300,000 active | AID 2314; in the data active = max response mostly above about 13%, no sharp cut-off; inactive = mostly below about 14%; note: read at 38.3 µM for the half of the compounds with a filed dose; 0% is about no effect
LmPK inhibitor: inhibitors of Leishmania mexicana pyruvate kinase. Q27686. purified LmPK, Kinase-Glo ATP luminescence, 1 h. Potency, µM (titrated, usually from 57.5 µM), inactives show top-dose activity change, negative = inhibition, hits mostly inhibitors. 0.37% of 290,000 active. AID 1721; note: potency is the fitted concentration of half-maximal effect; % is set by controls: 0 for no effect and ±100 for the full control effect
Target sequence (Q27686 whole entry, looked up): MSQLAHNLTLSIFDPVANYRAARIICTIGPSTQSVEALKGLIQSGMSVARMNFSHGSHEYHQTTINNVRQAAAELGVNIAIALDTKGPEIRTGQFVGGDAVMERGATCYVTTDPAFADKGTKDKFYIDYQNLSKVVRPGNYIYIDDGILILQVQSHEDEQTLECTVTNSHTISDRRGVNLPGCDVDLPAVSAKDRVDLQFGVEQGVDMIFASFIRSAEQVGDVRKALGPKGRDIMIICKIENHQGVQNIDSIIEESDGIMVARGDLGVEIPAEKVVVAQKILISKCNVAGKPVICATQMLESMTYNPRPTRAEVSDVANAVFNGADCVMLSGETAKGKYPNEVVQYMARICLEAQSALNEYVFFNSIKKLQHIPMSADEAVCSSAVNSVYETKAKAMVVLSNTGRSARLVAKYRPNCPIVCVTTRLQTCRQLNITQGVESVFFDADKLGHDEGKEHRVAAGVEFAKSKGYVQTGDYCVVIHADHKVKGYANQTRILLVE
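qHTS format; LmPK 0.1 nM; substrates PEP 0.5 mM and ADP 0.1 mM. One-hour room-temperature incubation, then coupled luciferase luminescence; 0.5 nM enzyme wells mark activation.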
TbPYK inhibitor: T. brucei pyruvate kinase inhibition; 0.12% of 410,000 active; AID 624173; Potency, µM (top dose mostly 76.8 µM), without a hit: at the highest dose activity, negative = inhibition, usual class: inhibitors; TbPYK enzyme, Kinase-Glo Plus ATP luminescence, 45 min; note: potency is the fitted concentration of half-maximal effect; % is set by controls: 0 for no effect and ±100 for the full control effect; nearly all actives have a fitted effect of over 50% in size
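Screened from lowest to highest concentration, compounds were pinned into TbPYK/substrate mixtures, and ADP (130 uM final) was added. Plates sat at room temperature for 45 min prior to Kinase-Glo Plus detection by luminescence.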
FBPA Giardia inh: Giardia lamblia aldolase inhibition; 0.71% of 290,000 active; Potency, µM (top dose mostly 59.6 µM), for the others: at the highest dose activity, negative = inhibition, usual class: inhibitors; purified Giardia FBPA; A8B2U2; AID 2451; note: potency is the fitted concentration of half-maximal effect; % is set by controls: 0 for no effect and ±100 for the full control effect; nearly all actives have a fitted effect of over 55% in size
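40 nM FBPA preincubated 10 min at RT with compound (up to 57.5 uM final), then substrate plus GAPDH/TPI/NAD/arsenate coupling and diaphorase/resazurin added. Fluorescence read after 20 min at RT, 525/598 nm.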
* marks the source's active call; other numbers are inactive results; ? = inconclusive; / = no result shown. The sample as a whole holds a higher share of hits than the screen did. Unless noted, calls come from the whole dose curve; as a rule, active = well fitted curve in the direction sought with a large enough effect; inconclusive = small, poorly fitted or top-dose-only effect, or another doubt; inactive = no such curve, though single readings can be large; an effect the other way counts as inactive or inconclusive.

SMILES | Shiga toxin inh | Sm TGR inh | Cycloheximide cs | LmPK inhibitor | TbPYK inhibitor | FBPA Giardia inh
O=C(NCC(=O)N(Cc1ccco1)C(C(=O)NC1CCCC1)c1cccnc1)c1cccs1 (configuration not stated) | -7 | -29% | -3 | -1% | -1% | 2%
CN1c2ccsc2C(O)=C(C(=S)Nc2ccc(F)c(Cl)c2)S1(=O)=O | 51 | 1% | 15* | -1% | -30% | -21%
COCCNC(=O)/C(C#N)=C/c1ccc(O)cc1 | 32 | -9% | 19* | 13µM* | ? | 8%
COc1ccc(/C=N/Nc2nc(C)cc(=O)[nH]2)cc1OC | -5 | -12% | -2 | -3% | 4% | ?
C/C(=N\NC(=O)c1c[nH]c2ccccc12)c1ccccn1 | 147* | 2% | 32* | -10% | 0% | ?
CC(C)C(N)c1csc(Nc2ccc(C(=O)NCCCO)cn2)n1 (configuration not stated) | / | / | / | / | 4% | /
CCc1ccc(NC(=O)CSc2nccn2-c2ccc(OC)cc2)cc1 | / | -1% | / | / | -9% | /
O=C(CSc1nnc2ccccn12)Nc1cccc(-c2nc3ccccc3s2)c1 | 39* | -15% | 15 | -3% | -16% | 7%
O=C(Nc1ccc(F)cc1Cl)c1cnc(N2CCOCC2)c2ccccc12 | / | -5% | / | / | 0% | /
CCN(C(C)=O)c1nnc(CSc2nc3ccccc3s2)s1 | 157* | 5% | 25* | -10% | ? | 11%
O=C(O)COn1c(-c2ccccc2)nc2ccc([N+](=O)[O-])cc21 | 49* | / | 25* | -6% | -6% | -27%
O=[N+]([O-])c1ccc(Oc2ccc(-c3cnc4ccccc4n3)cc2[N+](=O)[O-])cc1 | 40* | -7% | 21* | 2% | 3% | 0%
O=C(Nc1cnc2ccccc2c1)C1COc2ccccc2O1 (configuration not stated) | 80* | -2% | 31* | -7% | -7% | -4%
Cc1cccc(-n2c(CNC(=O)c3ccc(S(=O)(=O)N4CCCC4)cc3)n[nH]c2=S)c1 | -16 | -12% | -2 | -10% | 14µM* | -3%
Cc1cc(C)cc(-n2c3nc4ccccc4nc3c3c(=O)n(Cc4ccco4)cnc32)c1 | -14 | 16µM* | 3 | -9% | -4% | -16%
COc1ccc(C(=O)c2ccc(N3CCOCC3)c([N+](=O)[O-])c2)cc1 | -3 | 0% | -2 | 5% | -1% | -3%
Cc1ccc(C(=O)/C=C/C(=O)O)cc1 | 6 | 2.5µM* | 7 | -2% | ? | 8%
COc1ccc(C2CC(=O)N3CN(c4ccc(C)c(Cl)c4)CSC3=C2C#N)cc1OC (configuration not stated) | 6 | 50µM* | 8 | 16% | ? | 5µM*
Oc1c(Br)cc(Cl)cc1C=Nc1ccccc1Br | -8 | 22µM* | -3 | -4% | -1% | -21%
COC(=O)c1cc(-c2cccc(OC)c2)n[nH]1 | 49* | 0% | 24* | -10% | 4% | -1%
O=C(Nc1cnn(Cc2ccc(F)cc2)c1)c1cnccn1 | 13 | 0% | 17* | -3% | 2% | -1%
COc1ccc(CNC(=O)c2cc3oc4ccccc4c3n2C)cc1OC | / | -1% | / | / | -1% | /
O=C(Nc1nc2c(s1)CCCC2)c1cc(-c2ccccc2)nc2ccccc12 | 19 | -2% | 14* | 2% | -9% | 0%
CCCn1c(CNc2ccc(Br)cc2)nc2ccccc21 | 39 | 1% | 17* | 14% | 9% | -13%
CCNC(=O)c1ccc(CSc2ccc(Cl)cc2)cc1 | 55* | 3% | 34* | 0% | -14% | 7%
SMILES | Shiga toxin inh | Sm TGR inh | Cycloheximide cs | LmPK inhibitor | TbPYK inhibitor | FBPA Giardia inh
CCC(=O)N1CCCc2cc(S(=O)(=O)N3CCC(C(=O)NCc4ccc(F)cc4)CC3)ccc21 | / | -11% | / | / | 4% | /
NCC(=O)N[C@@H](CCCN=C(N)N)C(=O)NCC(=O)N[C@@H](CC(=O)O)C(=O)N[C@@H](CO)C(=O)N1CCC[C@H]1C(=O)O | -7 | / | -7 | / | / | 1%
CC[C@H](C)[C@H](NC(=O)CNC(=O)[C@H](CCCNC(=N)N)NC(=O)[C@H](CO)NC(=O)[C@H](C)NC(=O)[C@H](Cc1ccc(O)cc1)NC(=O)[C@H](Cc1c[nH]c2ccccc12)NC(=O)[C@H](C)NC(=O)[C@@H]1CCCN1C(=O)[C@H](CC(N)=O)NC(=O)[C@@H](NC(=O)[C@H](CC(=O)O)NC(=O)[C@@H]1CCCN1C(=O)[C@@H](N)[C@@H](C)O)[C@@H](C)CC)C(=O)N[C@@H](CCCNC(=N)N)C(=O)N1CCC[C@H]1C(=O)N[C@H](C(=O)NCC(=O)N[C@@H](CCCNC(=N)N)C(=O)N[C@@H](Cc1ccccc1)C(N)=O)C(C)C | -10 | / | -6 | / | / | 10%
O=C(O)Cc1cccc2c(=O)cc(-c3ccccc3)oc12 | / | / | / | / | -10% | /
Cc1oc2c(cc(NS(=O)(=O)c3ccc(C(C)C)cc3)c3ccccc32)c1C(=O)O | -14 | ? | -6 | 4% | 3% | -24%
COc1ccc(C2=NN(C(=O)CN3CCOCC3)C(c3nc4ccccc4[nH]3)C2)cc1 (configuration not stated) | 105* | 5% | 56* | -9% | 4% | 0%
COc1ccc(OCc2cccc(C(=O)NN)c2)cc1 | 140* | 0% | 124* | -6% | -9% | -10%
O=C(O)c1cccc(Cn2c(Cl)c(/C=N/NC(=O)c3ccccc3)sc2=O)c1 | 17 | 56µM* | 3 | 0% | -13% | 7%
Nc1cccc(-c2cn3cc(C(F)(F)F)cc(Cl)c3n2)c1 | 64* | -3% | 36* | -28% | -6% | -2%
O=C(Nc1nccs1)c1ccc(-c2ccc(Cl)cc2)o1 | 94* | / | 51* | -4% | -9% | 3%
CC(=O)NC(c1ccc(F)c(F)c1)c1nc(-c2ccc(C)c(C)c2)cs1 (configuration not stated) | / | / | / | / | -4% | /
CC(/C=N/n1cnnc1)=C\c1ccco1 | -5 | 35µM* | 0 | -6% | 0% | -22%
COc1cc2c(cc1NC(=O)Cc1ccc(C)cc1)oc1ccccc12 | 93* | -1% | 73* | -3% | -5% | -4%
CC(=O)NC(CC(=O)N(Cc1ccccc1)c1cccc(C)c1)c1ccccc1 (configuration not stated) | 8 | 7% | 1 | -5% | -1% | /
Cc1ccccc1C(=O)Nc1nc(-c2ccc(Br)cc2)ns1 | / | 8% | / | / | -1% | /
O=C(Nc1ccc(-c2nc3ccccc3[nH]2)cc1)c1ccc(N2C(=O)CCC2=O)cc1 | -7 | -6% | -4 | -5% | -9% | 6%
S=C(NCc1ccc2c(c1)OCO2)Nc1ccc(-c2nc3ccccc3[nH]2)cc1 | 62* | -3% | 32* | 0% | -12% | -4%
Cc1cc(SCC(=O)NC(=O)NCc2ccco2)nc2ccccc12 | -1 | 40µM* | 3 | 3% | -14% | -2%
CCN(CC)C(=O)c1ccc(CS(=O)(=O)c2ccc(Br)cc2)cc1 | / | 5% | -3 | 1% | -5% | 7%
CCn1c(C(=O)NCc2ccc(OC)cc2)cc2sc(Cl)cc21 | / | 3% | / | / | -4% | /

High-throughput results (PubChem BioAssay)
